Experimental data from the supplement of paper PMC12350171.
Where a name gives a salt, the structure may show the parent alone. Values without a mark were called inactive.

How the values were obtained:
Details in all cases: 20 µM
[1] = system: Salmonella enterica typhimurium; assay: growth AUC normalised to DMSO control (fraction of control); higher = less growth inhibition, active = hit call of the paper
Method in brief: (§1)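 For the AUC endpoint, growth curves were integrated by the trapezoidal rule up to the exponential-to-stationary transition and normalised to DMSO controls on the same plate. The curves came from OD578 readings taken hourly for 24 h, in three biological replicates. Pathogens had been passaged anaerobically twice and inoculated at an OD578 of 0.01 into pre-reduced mGAM plates carrying 20 μM compound and 1% DMSO, sealed with breathable membranes. Medium for Haemophilus parainfluenzae also contained hemin and NAD.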

Shigella flexneri = assay: as above
Method in brief: as §1

Vibrio cholerae = assay: as above
Method in brief: as §1

[2] = system: Yersinia pseudotuberculosis; assay: as above
Method in brief: as §1

P. vulgatus RND KO = assay: growth AUC normalised to DMSO control (median) (fraction of control); higher = less growth inhibition, active = hit call of the paper
Method in brief: (§2)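 Anaerobic growth was tracked hourly at OD578 for 24 h in 96-well plates of mGAM seeded at OD578 0.01 with each approved-drug library compound at 20 μM and 1% DMSO. Strains had first been passaged twice overnight without oxygen. Three biological replicates were run. The reported median is the area under the curve, calculated by the trapezoidal rule on curves truncated at entry into stationary phase and normalised to vehicle wells on the same plate.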

P. vulgatus WT = assay: as above
Method in brief: as §2

[3] = system: S. enterica typhimurium WT; assay: as above
Method in brief: as §2

[4] = system: S. enterica typhimurium tolC KO; assay: as above
Method in brief: as §2
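Throughout, for growth AUC normalised to DMSO control (median): active when median AUC fell below 0.1.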

Compound | growth AUC normalised to DMSO control [1] | growth AUC normalised to DMSO control (Shigella flexneri) | growth AUC normalised to DMSO control (Vibrio cholerae) | growth AUC normalised to DMSO control [2] | growth AUC normalised to DMSO control (P. vulgatus RND KO) | growth AUC normalised to DMSO control (P. vulgatus WT) | growth AUC normalised to DMSO control [3] | growth AUC normalised to DMSO control [4]
NC12CC3CC(CC(C3)C1)C2 [Adamantamine fumarate] | 1.02 | 1.06 | 1.03 | 1 | 1.04 | 1.08 | 0.996 | 0.996
COc1ccc(CN(CCN(C)C)c2ccccn2)cc1 [Pyrilamine maleate] | 0.974 | 0.995 | 0.969 | 1.01 | 0.986 | 0.979 | 0.993 | 0.987
O=C(O)CCC(=O)c1ccc(-c2ccccc2)cc1 [Fenbufen] | 0.999 | 0.99 | 0.87 | 0.986 | 1.01 | 0.994 | 1 | 0.993
COc1ccc(CC(C)NCC(O)c2ccc(O)c(NC=O)c2)cc1 (stereo not drawn) [Formoterol fumarate] | 1.01 | 1.07 | 0.995 | 1.05 | 1.01 | 1.02 | 1.01 | 0.998
CC[C@H](c1ccc(O)cc1)[C@@H](CC)c1ccc(O)cc1 [Hexestrol] | 0.998 | 1 | 0.932 | 0.999 | 0.766 | 0.825 | 0.989 | 0.889
CN(C)CCOC(c1ccccc1)c1ccccc1 [Diphenhydramine hydrochloride] | 0.993 | 0.976 | 0.976 | 0.969 | 1.01 | 1 | 0.981 | 1
NS(=O)(=O)c1cc2c(cc1Cl)N=CNS2(=O)=O [Chlorothiazide] | 1.01 | 0.998 | 1.02 | 1.01 | 1.03 | 1.07 | 1.01 | 1.01
CCCc1nn(C)c2c(=O)[nH]c(-c3cc(S(=O)(=O)N4CCN(C)CC4)ccc3OCC)nc12 [Sildenafil] | 1.02 | 1.07 | 1.06 | 1.03 | 1.02 | 1.02 | 1.02 | 1
CCC1=C(C)CN(C(=O)NCCc2ccc(S(=O)(=O)NC(=O)N[C@H]3CC[C@H](C)CC3)cc2)C1=O [Glimepiride] | 1.02 | 1.01 | 1.02 | 1.01 | 1.03 | 1.01 | 1.03 | 0.993
CN1CC2c3ccccc3Oc3ccc(Cl)cc3C2C1 (stereo not drawn) [Asenapine maleate] | 0.954 | 0.974 | 0.837 (active) | 0.976 | 0.939 | 0.948 | 0.973 | 0.935
COc1ccccc1O [Guaiacol] | 0.991 | 0.976 | 0.992 | 0.999 | 0.99 | 1 | 0.997 | 1
CC(CNC1CCCCC1)OC(=O)c1ccccc1 (stereo not drawn) [Hexylcaine hydrochloride] | 0.993 | 0.97 | 0.996 | 0.986 | 1 | 1.01 | 0.995 | 0.992
Cc1cc(C(C)(C)CC(C)(C)C)ccc1OCCOCC[N+](C)(C)Cc1ccccc1 [Methyl benzethonium chloride] | 1.01 | 0.999 | 0.943 | 1.02 | 0.0136 (active) | 0.0206 (active) | 1.01 | 0.962
CNCCC(Oc1ccc(C(F)(F)F)cc1)c1ccccc1 (stereo not drawn) [Fluoxetine hydrochloride] | 0.996 | 1 | 0.975 | 0.991 | 0.991 | 0.997 | 1.01 | 0.934
CNC[C@H](O)[C@@H](O)[C@H](O)[C@H](O)CO [Meglumine] | 1.02 | 1 | 1.04 | 0.984 | 1.01 | 1.04 | 1.01 | 1
NS(=O)(=O)c1cc(C(=O)O)c(NCc2ccco2)cc1Cl [Furosemide] | 0.996 | 1.01 | 1.01 | 1.01 | 1.05 | 1.06 | 1.02 | 1.02

Compound | growth AUC normalised to DMSO control [1] | growth AUC normalised to DMSO control (Shigella flexneri) | growth AUC normalised to DMSO control (Vibrio cholerae) | growth AUC normalised to DMSO control [2] | growth AUC normalised to DMSO control (P. vulgatus RND KO) | growth AUC normalised to DMSO control (P. vulgatus WT) | growth AUC normalised to DMSO control [3] | growth AUC normalised to DMSO control [4]
CCOc1ccc2c(c1)C(C)=CC(C)(C)N2 [Ethoxyquin] | 0.998 | 0.95 | 0.958 | 0.986 | 0.971 | 0.972 | 1.01 | 1
CNCCCC12CCC(c3ccccc31)c1ccccc12 [Maprotiline hydrochloride] | 1 | 0.999 | 0.942 | 1.01 | 0.947 | 0.985 | 0.997 | 0.982
COc1cc(C)nc(-n2nc(C)cc2OC)n1 [Epirizole] | 0.997 | 1 | 0.981 | 0.992 | 0.979 | 0.999 | 1 | 1.01
CC1=Nc2ccc(Cl)cc2S(=O)(=O)N1 [Diazoxide] | 1.01 | 1.03 | 1.02 | 0.999 | 1.04 | 1.01 | 1.01 | 0.989
CS(=O)(=O)OCCCCOS(C)(=O)=O [Busulfan] | 1.01 | 1.04 | 1.07 | 1.03 | 1.02 | 0.994 | 1.01 | 1.01
Cc1ccc(N(CC2=NCCN2)c2cccc(O)c2)cc1 [Phentolamine hydrochloride] | 1.03 | 1.01 | 1.02 | 0.975 | 1 | 0.991 | 0.999 | 0.99
NS(=O)(=O)Cc1noc2ccccc12 [Zonisamide] | 1.01 | 0.997 | 0.997 | 1 | 1 | 1 | 0.998 | 1.01
NS(=O)(=O)c1cc(C2(O)NC(=O)c3ccccc32)ccc1Cl (stereo not drawn) [Chlorthalidone] | 1 | 0.989 | 0.995 | 0.994 | 1 | 0.986 | 1 | 0.998
Cc1ccc(Cl)c(Nc2ccccc2C(=O)O)c1Cl [Meclofenamic acid sodium salt monohydrate] | 1 | 0.954 | 0.891 | 0.981 | 0.859 | 0.903 | 1.01 | 1.01
CCCCC(O)c1ccccc1 (stereo not drawn) [Fenipentol] | 0.997 | 0.986 | 1.01 | 0.995 | 1 | 0.988 | 1 | 1
C[C@]12CCC(=O)C=C1CC[C@@H]1[C@@H]2C(=O)C[C@@]2(C)[C@H]1CC[C@]2(O)C(=O)CO [Cortisone] | 0.993 | 0.945 | 0.983 | 0.982 | 0.994 | 1 | 1 | 0.995
CC(C)n1c(/C=C/C(O)CC(O)CC(=O)O)c(-c2ccc(F)cc2)c2ccccc21 (stereo not drawn) [Fluvastatin sodium salt] | 0.985 | 0.995 | 0.997 | 0.996 | 1 | 1 | 1 | 0.931
COc1cc(C(=O)OCCCN2CCCN(CCCOC(=O)c3cc(OC)c(OC)c(OC)c3)CC2)cc(OC)c1OC [Dilazep dihydrochloride] | 1 | 1.03 | 1.01 | 0.989 | 0.993 | 0.989 | 1 | 0.978
C#C[C@]1(O)CC[C@H]2[C@@H]3CCC4=CC(=O)CC[C@@H]4[C@H]3CC[C@@]21CC [(D-) Norgestrel] | 0.98 | 0.938 | 0.961 | 0.979 | 0.989 | 0.974 | 0.998 | 1
Cc1cccc(CN2CCN(C(c3ccccc3)c3ccc(Cl)cc3)CC2)c1 (stereo not drawn) [Meclozine dihydrochloride] | 0.989 | 0.961 | 0.885 | 0.987 | 1 | 0.992 | 1 | 1
